Measured values: the supplement of paper PMC11417369
Whole data set: some 25,000 sequences, median “ln(normalized median fluorescence intensity)” near 6.7, cut for the highest 2% near 10. The sample as a whole holds a higher share of the highest values than the screen did.

test system: PfHDP1 homeodomain (GST-tagged); assay: gcPBM binding intensity (ln(normalized median fluorescence intensity)); higher = stronger DNA binding
Summary of the method: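 Binding intensity is the highest Masliner-normalised natural-log median intensity over replicate spots in either probe orientation. To obtain it, GST-tagged P. falciparum DNA-binding domains made in E. coli were incubated for 1 h on an Agilent 4 × 180k array of primer-extended double-stranded 36-bp intergenic genomic probes plus negative controls. Detection used Alexa488 anti-GST antibody with scanning at 488 nm.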

Compared with “ATAAATTTTTTATGAACACACAAATACACCCACTCA [CACACA_site5465]”, “TACTTTCAAAAGATCACACATATATATATATATATA [CACACA_site5630]” is higher in “gcPBM binding intensity (ln)” value: 7.07 for the first, 9.53 for the second.

First: TCCTTAAAATATGGTTGTACGTACATCCTAGGTGTT [XGTACX_site7068]
Second: TTTTTACGTAAACAAAATAATTATATAATATTATTT [CACACA_negctrl_site1769]
The “gcPBM binding intensity (ln)” value of the first is higher: 6.52 for the first, 6.34 for the second.

Going from “AAAATCATTCCAAAGACATGCATTTTGCAAATAAAA [TGCATGCA_site461]” to “AATTATTTACCCTATACACACAAAACAGACTAAAAA [CACACA_site6688]”, the “gcPBM binding intensity (ln)” value falls from 9.22 to 6.76.

Going from “TCGTGTGAAAATATTACACACATTTACTATAGTATC [CACACA_site7590]” to CTGTACACTTAAACGGTGCAAAAAGAAAAAAAAGAA, the “gcPBM binding intensity (ln)” value rises from 6.65 to 10.6.

Going from “AATTTATTTTTAAAAAGTACATACTTAAGAAAACGA [XGTACX_site3660]” to “ATATATTATATTATATGTACTTAAAAAAGTGCAAAG [XGTACX_site318]”, the “gcPBM binding intensity (ln)” value rises from 6.85 to 9.16.

Going from “TTTGAACTCTTAAGTGGTACAAATTTGTATTTTCTC [XGTACX_site2322]” to “TTCTTTATTATATGCACACGTACATATAATATATAT [CACACA_site2018]”, the “gcPBM binding intensity (ln)” value rises from 6.52 to 9.96.

Going from “TTTATTATACAAAATTGTACTTTATAATTTTATGTA [XGTACX_site5846]” to “TTTATTATATGCACACGTACATATAATATATATATA [XGTACX_site4108]”, the “gcPBM binding intensity (ln)” value rises from 6.31 to 10.8.

First: TGAATGCTTTTATGCACACGTACAAAAATATTATAT [CACACA_site2668]
Second: TATTGCACAAAATAATTTTATTATACTTTATGTTAG [TGCATGCA_negctrl_site574]
The “gcPBM binding intensity (ln)” value of the first is lower: 10.4 for the first, 10.8 for the second.

Compared with “TAATGAAGCTTATGCACACGTTCATTATTTATATTA [CACACA_site3219]”, “AATTCTTTATTATATGCACACGTACATATAATATAT [CACACA_site8621]” is lower in “gcPBM binding intensity (ln)” value: 10.4 for the first, 9.66 for the second.

Compared with “TATATTCATAATATTACACACGTTCATTTATTTTAA [CACACA_site2031]”, “TAAATTTTAATATGCACACAAAATGTTATATTAAAA [CACACA_site4366]” is higher in “gcPBM binding intensity (ln)” value: 6.67 for the first, 9.86 for the second.

First: TATGAATGCTTTTATGCACACGTACAAAAATATTAT [CACACA_site8851]
Second: AATAATGAAGCTTATGCACACGTTCATTATTTATAT [CACACA_site5736]
The “gcPBM binding intensity (ln)” value of the first is lower: 9.99 for the first, 10.6 for the second.

First: ATGCTTTTATGCACACGTACAAAAATATTATATAAT [XGTACX_site5589]
Second: TAGTAAAAACCAAAATGTACATGTGCCATTTTTTTA [XGTACX_site2630]
The “gcPBM binding intensity (ln)” value of the first is higher: 10.9 for the first, 6.15 for the second.

For “TTTTTATTGTTGCTATATTTATAACAATTTATCATA [GTGCAC_negctrl_site75]”, the “gcPBM binding intensity (ln)” value was 6.6.
